# Measurements published in PubChem BioAssay AID504451 (NMMLSC, 2011).
# Out of some 2,000 compounds screened, about 80 (4%) were called active.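 How the source made its calls: active means aptamer displacement above 40%, near three times the noise of non-fluorescent compounds, on plates passing quality checks; inactive means the rest.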 The list is a sample of the results.
# Target: Beta-adrenergic receptor kinase 1 (Homo sapiens) (UniProt P25098)
# Test: GRK2 aptamer-displacing inhibitors, retest, confirmation, biochemical, cherry pick 1, bead flow cytometry (AID 504451);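 further: negative values mostly reflect intrinsic compound fluorescence rather than true enhancement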
# Conditions: bead-bound GRK2, FAM-aptamer displacement, at 10 µM, stronger effect = higher value
# Chain of Beta-adrenergic receptor kinase 1 (Homo sapiens) (P25098 whole entry, looked up): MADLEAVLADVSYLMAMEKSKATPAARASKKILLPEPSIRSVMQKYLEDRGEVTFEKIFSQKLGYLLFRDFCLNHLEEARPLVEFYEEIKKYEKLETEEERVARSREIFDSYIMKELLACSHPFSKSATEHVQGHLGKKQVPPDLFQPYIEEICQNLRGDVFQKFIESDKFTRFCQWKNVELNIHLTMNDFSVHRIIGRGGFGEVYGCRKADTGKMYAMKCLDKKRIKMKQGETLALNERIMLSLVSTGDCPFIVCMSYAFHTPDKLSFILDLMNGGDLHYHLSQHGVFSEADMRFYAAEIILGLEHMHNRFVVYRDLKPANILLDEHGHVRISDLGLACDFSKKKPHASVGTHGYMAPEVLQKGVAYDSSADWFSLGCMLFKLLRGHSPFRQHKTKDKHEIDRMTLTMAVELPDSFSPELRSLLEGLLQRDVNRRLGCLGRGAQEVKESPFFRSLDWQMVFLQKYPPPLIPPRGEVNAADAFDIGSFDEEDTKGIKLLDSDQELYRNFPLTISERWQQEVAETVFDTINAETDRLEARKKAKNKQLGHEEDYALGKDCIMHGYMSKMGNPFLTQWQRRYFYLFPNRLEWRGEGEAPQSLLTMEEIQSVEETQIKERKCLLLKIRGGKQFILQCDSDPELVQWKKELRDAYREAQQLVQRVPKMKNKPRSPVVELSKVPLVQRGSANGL
row,Compound,aptamer displacement
1,COc1ccccc1NC(=O)CSc1nc2sc3c(c2c(=O)n1-c1ccccc1)CCN(C)C3,1.27% (inactive)
2,CC(C)Cn1c(CN(Cc2ccccc2)Cc2ccccc2)nc2c1c(=O)n(C)c(=O)n2C,0.47% (inactive)
3,Cn1c(=O)c2c(nc(N3CCOCC3)n2CCNC2=NCCC2)n(C)c1=O,5.84% (inactive)
4,O=C(Nc1ccc(-c2nnc(-c3ccccc3)o2)cc1)c1ccc(Br)o1,0.23% (inactive)
5,CC(=O)N1CC[n+]2c(-c3ccc([N+](=O)[O-])cc3)csc21,-2.74% (inactive)
6,COc1cc(C(=O)NCc2ccc3c(c2)cc(C)n3C)cc(OC)c1OC,0.16% (inactive)
7,C/C(=N\OCC(=O)O)c1ccc(Cl)cc1,-4.26% (inactive)
8,NC(=O)C1CCN(C(=O)c2ccc3c(=O)n(Cc4cccc(Br)c4)c(=S)[nH]c3c2)CC1,2.04% (inactive)
9,O=C(COC(=O)c1ccc(F)cc1F)Nc1ncccn1,39.1% (inactive)
10,CCOC(=O)c1sc2nc(CSc3ccccc3)[nH]c(=O)c2c1C,-0.46% (inactive)
11,Cc1ccc(N2C(=O)C3N=NN(CC(=O)N4N=C(c5cccc6ccccc56)CC4c4ccccc4)C3C2=O)cc1 (configuration not stated),-6.3% (inactive)
12,CN/C(=C\[N+](=O)[O-])NCCSCc1csc(CN(C)C)n1,1.33% (inactive)
13,Cc1ccc(C(CNC(=O)Nc2cccc(C)c2)N2CCN(C)CC2)cc1 (configuration not stated),-1.91% (inactive)
14,COC(=O)c1ccc(C)c(NC(=O)C2CC(=O)N(C3CCCC(C)C3C)C2)c1 (configuration not stated),-1.41% (inactive)
15,O=C(COc1ccccc1)NCCc1nc2ccccc2[nH]1,22.4% (inactive)
16,Cc1ccc(-c2nn(-c3ccccc3)cc2/C=C2\SC(=S)N(CCCCCC(=O)O)C2=O)o1,-4.86% (inactive)
17,CCCc1nc2ccccc2c(=O)n1NC(=O)c1c(O)c2ccccc2[nH]c1=O,-0.69% (inactive)
18,Cc1cc(C(=O)NC2CCN(Cc3ccccc3)CC2)n[nH]1,-6.63% (inactive)
19,O=C(c1ccc(Cl)cc1)c1ccc(OCC(O)CN2CCCCC2)cc1 (configuration not stated),-0.78% (inactive)

row,Compound,aptamer displacement
1,Cc1nc(C(=O)NCc2ccccc2)sc1C1(C)CC(c2cccnc2)=NO1 (configuration not stated),-1.29% (inactive)
2,CC(C)CN(C(=O)c1cccc(S(=O)(=O)N2CCCCC2)c1)C1CCS(=O)(=O)C1 (configuration not stated),0.16% (inactive)
3,COc1cc(C(=O)OCC(=O)N(CC(C)C)C2CCS(=O)(=O)C2)ccc1OCC(C)C (configuration not stated),-1.87% (inactive)
4,COc1ccc(N2CCN(C(CNS(=O)(=O)c3ccc(C)cc3)c3ccccc3)CC2)cc1 (configuration not stated),-2.82% (inactive)
5,Cc1ccc(S(=O)(=O)CCC(=O)Nc2nnc(CC(C)C)s2)cc1,2.47% (inactive)
6,C=C(C)C(=O)Nc1cccc(C2=NOC3(C2)C[C@H](C(N)=O)N(C(=O)C(c2ccccc2)c2ccccc2)C3)c1 (some centres not stated),80.5% (active)
7,CCOC(=O)C(C)n1cnc2scc(-c3ccc(C)c(C)c3)c2c1=O (configuration not stated),0.17% (inactive)
8,Cc1nn(Cc2ccc(F)cc2)c(C)c1NC(=O)c1noc2c1CCc1ccccc1-2,12.1% (inactive)
9,COc1ccc(Nc2nc(-c3cccnc3)nc3ccccc23)cn1,4.02% (inactive)
10,O=C(CCNC(=O)c1ccccc1)NN=Cc1ccc(Br)o1,8.12% (inactive)
11,O=c1[nH]c(SCc2ccccc2)nnc1-c1ccccc1,-4.45% (inactive)
12,Nc1ccc2nc3c(=O)[nH]c(=S)[nH]c3nc2c1,33% (inactive)
13,Cc1csc(=O)n1CC(=O)OCC(=O)N(CC(C)C)c1c(N)n(Cc2ccccc2)c(=O)[nH]c1=O,-4.19% (inactive)
14,O=C(NCC12CC3CC(C1)CC(CNC(=O)N1CCCC1)(C3)C2)N1CCCC1,-0.31% (inactive)
15,COc1ccc(Nc2cc(Sc3ccc(OC)cc3)ncn2)cc1,-1.93% (inactive)
16,O=C(NCc1ccccc1)c1cccc(NC(=O)C2CCCCC2)c1,0.14% (inactive)
17,COc1ccc(NC(=O)CN(C)C(=O)c2cc(-c3ccc(C)o3)nc3ccccc23)cc1,1.02% (inactive)
18,Cc1nc(Nc2ccccc2F)c2nnn(Cc3ccccc3Cl)c2n1,0.75% (inactive)
19,O=C1C2N=NN(CC(=O)N3N=C(c4cccc5ccccc45)CC3c3ccccc3)C2C(=O)N1c1ccccc1 (configuration not stated),0.13% (inactive)

row,Compound,aptamer displacement
1,O=C(NCc1ccccc1Cl)c1ccc2c(=O)n(CC3CCCO3)c(=S)[nH]c2c1 (configuration not stated),-1.07% (inactive)
2,O=C(NNc1ncnc2c1cnn2-c1ccccc1)c1ccco1,-5.21% (inactive)
3,CSc1nc2ccccc2c(=O)n1Cc1ccc(F)cc1,1.65% (inactive)
4,COc1ccc(C(=O)NCCNc2ccc([N+](=O)[O-])cn2)cc1,-0.48% (inactive)
5,COc1cccc(CN(C)CC(=O)Nc2sc3c(c2C#N)CCC3)c1,-0.98% (inactive)
6,Cc1cc(/C=C2\SC(=O)N(C)C2=O)c(C)n1-c1cccc(C(=O)O)c1,10.9% (inactive)
7,Cc1ccccc1-c1nnn(CC(=O)c2ccc(S(=O)(=O)N3CCCC3)cc2)n1,-1.24% (inactive)
8,COc1ccc(-n2nc(C(=O)NCC(=O)N3CCCCCC3)c3ccccc3c2=O)cc1Cl,-1.64% (inactive)
9,Cn1c(=O)[nH]c(=O)c2c1nc(N1CCN(C(c3ccccc3)c3ccccc3)CC1)n2CCO,-8.5% (inactive)
10,COC(=O)N/N=C/c1ccc(/C=N/NC(=O)OC)cc1,-0.84% (inactive)
11,O=C(CCS(=O)(=O)c1ccc(Br)cc1)NCCc1ccc(Cl)cc1,28% (inactive)
12,CCOC(=O)C1CCCN(Cc2nc(N)nc(Nc3ccc(C)cc3)n2)C1 (configuration not stated),0.86% (inactive)
13,O=C(NC(=O)c1cc(OCC(F)(F)F)ccc1OCC(F)(F)F)Nc1ccccc1,2.33% (inactive)
14,CSc1ccc(/C=C2\NC(=O)NC2=O)cc1,-11.5% (inactive)
15,O=C(Oc1ccc(Br)cc1)c1cccnc1,-1.31% (inactive)
16,O=C(O)c1ccc2c(c1)C(=O)N(c1ccc(/C=C/C(=O)c3ccccc3)cc1)C2=O,0.79% (inactive)
17,O=C(Nc1nnc(-c2ccccc2)o1)c1cccc(S(=O)(=O)N2CCOCC2)c1,-3.8% (inactive)
18,COCCn1c(C)cc(C(=O)CN2c3cccc4cccc(c34)S2(=O)=O)c1C,5.59% (inactive)
19,OC(CN=c1sc2ccccc2n1CC(O)COc1ccccc1)COc1ccccc1 (configuration not stated),1.11% (inactive)
